The values below come from PubChem BioAssay.

As a reminder, the inhibition is the drop in the measured response relative to a control, in per cent.

The structures appear in SMILES notation. Activity calls are given as the source filed them.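 How the source made its calls: active means inhibition above the hit cutoff set in the earlier primary screen (cut at about 27% in these data); inactive means the rest.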

The target in this test is Protein phosphatase methylesterase 1 (Homo sapiens) (UniProt Q9Y570). In words: PME-1 inhibitor activity retest, confirmation, biochemical, fluorescence polarization, FP-Rh probe, triplicate (AID 2171).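 Further: 0% = enzyme with DMSO and 100% = wells lacking PME-1.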 Particulars: recombinant PME-1, FP-Rh probe fluorescence polarization; at 5.9 µM; active compounds read high.
Chain of Protein phosphatase methylesterase 1 (Homo sapiens) (Q9Y570 whole entry, looked up): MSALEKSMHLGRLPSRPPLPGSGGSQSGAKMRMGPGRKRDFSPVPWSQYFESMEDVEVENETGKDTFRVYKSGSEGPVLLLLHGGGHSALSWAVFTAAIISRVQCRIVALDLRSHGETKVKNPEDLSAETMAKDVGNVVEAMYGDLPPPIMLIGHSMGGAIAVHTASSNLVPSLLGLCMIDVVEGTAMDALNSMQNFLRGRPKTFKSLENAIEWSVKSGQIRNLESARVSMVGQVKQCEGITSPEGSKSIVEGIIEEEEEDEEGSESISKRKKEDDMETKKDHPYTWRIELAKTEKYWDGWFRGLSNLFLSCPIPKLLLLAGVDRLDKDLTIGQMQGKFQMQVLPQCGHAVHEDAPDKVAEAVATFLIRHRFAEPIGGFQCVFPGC
Consider `CCn1c2ccccc2c2cc(NC(=O)c3ccccc3[N+](=O)[O-])ccc21`, for which the inhibition was 20.3% (inactive). For `Cc1cc2nc3ccc(N(C)C)cc3nc2cc1N`, the inhibition was 20% (inactive).

Turning to `CCCCN(CCCC)CCNC(=O)c1cn(CC)c2ccc(S(=O)(=O)N(C)C3CCCCC3)cc2c1=O`, the inhibition is 85% (active).

Regarding `CCC(=Nc1ccc(N)cc1)C1=C(O)C(C(=O)OC)C(C)(C)CC1=O` (centres undefined), the inhibition was 2.34% (inactive). Next, `CCO[C@@H]1OC(C(=O)N2CCN(Cc3ccccc3)CC2)=C[C@H](c2cn(C(C)=O)c3ccccc23)[C@H]1CCCO`: 75.4% (active); `COc1ccc(S(=O)(=O)N(C)C)cc1NC(=O)Cc1c[nH]c2ccccc12`: 85% (active); `CC(=O)Oc1c(I)cc(I)cc1C(=O)Nc1ccc(Cl)cc1`: 66.8% (active). Next, `O=C1Nc2ccc(Br)cc2C12NNc1ccccc1O2` (centres undefined): 38.5% (active). Consider `COc1ccc(/C=N/NC(=O)c2cc3cc(OC)c(OC)cc3[nH]2)cc1`, for which the inhibition is 8.04% (inactive). Regarding `N#Cc1ccccc1Cn1c(=O)n(-c2ccc(CC(=O)NCc3ccco3)cc2)c(=O)c2sccc21`, the inhibition is 38.4% (active).

Turning to `O=C(O)COc1ccccc1/C=N/Nc1ccc(S(=O)(=O)Nc2ccc(Cl)cc2)cc1[N+](=O)[O-]`, the inhibition is 62.7% (active). The same measure for `CC(C)=CCc1cc2c(=O)c3c(O)c4c(cc3oc2c(O)c1O)OC(C)C4(C)C` (centres undefined): -51.2% (inactive); for `CCOc1ccc(N=C/C=C/c2ccccc2)c(O)c1`: 9.57% (inactive). Next, `CCOC(=O)CSc1nc2cc3c(cc2cc1C#N)OCCO3`: 20.1% (inactive); `O=C(N/N=C/c1c[nH]c2ccccc12)c1sc2ccccc2c1Cl`: 21.7% (inactive). For `O=C(CSc1c(F)c(F)cc(F)c1F)Nc1ccc(C2SCCS2)cc1`, the inhibition was 5.01% (inactive). The same measure for `COc1ccc2noc3c2c1C(=O)c1ccccc1-3`: 22.2% (inactive). In the case of `C=C(C)COc1ccc(-c2[nH]ncc2-c2ccc(OC)c(OC)c2)c(O)c1`, the inhibition is 22.1% (inactive). The same measure for `CN(C)S(=O)(=O)c1cccc(NC(=S)NNC(=O)c2cc3ccccc3cc2O)c1`: -1.97% (inactive); for `Nc1c(C(=O)Nc2ccc(Br)cc2)sc2nc(-c3ccco3)ccc12`: 34.4% (active); for `COc1ccc2cc3c(N)c(C(=O)NCc4ccco4)sc3nc2c1`: 39.8% (active). The same measure for `COc1ccc(NC(C(=O)Nc2cccc(C(C)=O)c2)c2ccccc2)cc1` (centres undefined): 36% (active); for `CCc1ccc(-c2cc(C(=O)N/N=C/c3c[nH]c4ccccc34)[nH]n2)cc1`: 12% (inactive).

For `COc1ccc(NS(=O)(=O)c2ccc(N/N=C(\C)c3ccncc3)c([N+](=O)[O-])c2)cc1`, the inhibition was 26.3% (active). Next, `CCOc1cc(CNc2ccc(O)cc2)ccc1OCc1ccc(Cl)cc1Cl`: 13.2% (inactive); `Fc1ccc2nc(Nc3nc4cc5c(cc4s3)OCO5)sc2c1`: 2.53% (inactive).

On to `N#CCN(CC#N)C(=O)C1c2ccccc2Oc2ccccc21`, for which the inhibition was 0.3% (inactive).

As to `Cc1ccc(Cn2nnc3c(=O)[nH]c(C4CCN(S(=O)(=O)/C=C/c5ccccc5)CC4)nc32)cc1`, the inhibition was 23.8% (inactive).

For `O=C(N=Nc1c(O)[nH]c2ccccc12)c1cccs1`, the inhibition is 42.6% (active). Take `O=C1NN(c2ccc(Cl)c(Cl)c2)C(=O)/C1=C/c1cccc(OC(=O)c2cccs2)c1`: the inhibition was 8.75% (inactive). Next, `CCCCOC(=O)c1ccc(NC(=O)Nc2ccc(OC)c(OC)c2)cc1`: 14.7% (inactive); `COc1cccc(CNC(=O)CCCc2cn(C)c3ccccc23)c1`: 6.78% (inactive); `O=[N+]([O-])c1cc(S(=O)(=O)Nc2cccc(C(F)(F)F)c2)ccc1-n1nnc2ccccc21`: 18.7% (inactive).

In the case of `CC(C)c1ccc2[nH]c(O)c(N=NC(=O)c3cccc(S(=O)(=O)N4CCCCC4)c3)c2c1`, the inhibition is 58.3% (active). Turning to `Nc1ccc(N2CCCCC2)c2nonc12`, the inhibition is 11.3% (inactive).

With `Cc1nn(-c2ccccc2)c2ncc(C(=O)c3cc(Cl)ccc3O)cc12`, the inhibition was -5.34% (inactive). In the case of `CC(C)(C)c1ccc(NC(=O)C2=CC=CN3CCS(=O)(=O)N=C23)cc1`, the inhibition was 9.34% (inactive). Next, `CCOc1cc(/C=C2\N=C(SCC)SC2=O)cc([N+](=O)[O-])c1OC(C)=O`: 47.5% (active). The same measure for `Cc1ccsc1/C=N/n1c(-c2cc(-c3ccccc3)n[nH]2)n[nH]c1=S`: 22% (inactive).
